Where “and” joins values, the source holds several entries; their conditions need not be identical. Equal values may be shown once. The source holds several records for some structures; these can differ, active in one and inactive in another. Calls of active or inactive are those of the source. Rule for the calls: active = hit-call score of the fitted dose curve at least 0.9, where 1 is the maximum; inactive = score below 0.9.
Experiments:
[1] = target: Nuclear respiratory factor 1 (Homo sapiens) (UniProt Q16656); assay: ATG_NRF1_CIS: Attagene CIS-FACTORIAL HepG2 Assay for human Nuclear Respiratory Factor 1 (NRF1) Orphan Gene (AID 2282987); details: HepG2 NRF1 cis-element reporter, Attagene multiplex; actives raise or lower the signal
Nuclear respiratory factor 1 (Homo sapiens), sequence (Q16656 whole entry, looked up): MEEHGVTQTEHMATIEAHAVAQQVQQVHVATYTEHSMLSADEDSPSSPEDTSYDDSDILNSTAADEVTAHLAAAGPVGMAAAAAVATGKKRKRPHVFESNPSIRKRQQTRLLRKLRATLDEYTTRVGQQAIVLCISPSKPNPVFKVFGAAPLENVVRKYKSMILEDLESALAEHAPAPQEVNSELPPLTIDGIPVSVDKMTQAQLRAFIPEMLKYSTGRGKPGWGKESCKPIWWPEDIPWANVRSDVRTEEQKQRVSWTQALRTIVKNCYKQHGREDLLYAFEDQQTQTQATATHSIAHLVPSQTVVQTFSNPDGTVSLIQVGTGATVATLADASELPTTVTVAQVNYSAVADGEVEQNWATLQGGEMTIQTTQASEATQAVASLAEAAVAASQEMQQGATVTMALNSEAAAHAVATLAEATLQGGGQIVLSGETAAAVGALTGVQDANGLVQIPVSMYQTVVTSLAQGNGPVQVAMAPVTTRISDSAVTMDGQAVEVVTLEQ
How it was run: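 Endogenous factor activity was captured via cis-element-driven reporter transcripts in HepG2 cells. Following 24 h chemical treatment, transcripts were quantified by RT-PCR and capillary electrophoresis.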

[2] = ATG_NFI_CIS: Attagene CIS-FACTORIAL HepG2 Assay for human Nuclear Factor I (NFI) (AID 2282989); details: HepG2 cis-regulatory reporter, NFI response element transcription; actives raise or lower the signal
How it was run: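 HepG2 cells transiently transfected with cis-element-driven multiplexed reporter transcription units, dosed for 24 h. Reporter mRNA quantified by RT-PCR, fluorescent labelling, HpaI digestion and capillary electrophoresis; bidirectional fit versus DMSO baseline.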

[3] = target: Myc proto-oncogene protein (Homo sapiens) (UniProt P01106); assay: ATG_Myc_CIS: Attagene CIS-FACTORIAL HepG2 Assay for human Myelocytomatosis (Myc) Proto-Oncogene Transcription Factor (AID 2282990); details: HepG2, Attagene cis-reporter transcription factor activity; actives raise or lower the signal
Myc proto-oncogene protein (Homo sapiens), sequence (P01106 whole entry, looked up): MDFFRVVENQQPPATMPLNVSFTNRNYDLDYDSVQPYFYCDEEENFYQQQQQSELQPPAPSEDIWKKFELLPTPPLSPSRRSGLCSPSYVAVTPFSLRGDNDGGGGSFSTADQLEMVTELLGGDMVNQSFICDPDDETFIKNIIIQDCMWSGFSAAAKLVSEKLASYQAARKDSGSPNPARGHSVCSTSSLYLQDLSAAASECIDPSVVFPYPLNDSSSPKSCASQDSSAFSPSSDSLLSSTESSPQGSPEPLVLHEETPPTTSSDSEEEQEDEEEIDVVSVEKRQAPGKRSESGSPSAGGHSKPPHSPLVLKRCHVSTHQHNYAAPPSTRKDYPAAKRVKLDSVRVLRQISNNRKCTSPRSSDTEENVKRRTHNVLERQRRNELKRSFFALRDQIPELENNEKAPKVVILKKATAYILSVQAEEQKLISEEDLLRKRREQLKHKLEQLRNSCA
How it was run: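 Multiplexed cis-reporter transcription in HepG2 cells after 24 h chemical treatment. Reporter mRNA measured by RT-PCR and capillary electrophoresis fluorescence; activity fitted bidirectionally against DMSO control.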

[4] = ATG_NF_kB_CIS: Attagene CIS-FACTORIAL HepG2 Assay for human Nuclear Factor Kappa B (NF-kB) (AID 2282991); details: HepG2 Attagene cis-factorial NF-kB reporter mRNA; actives raise or lower the signal
How it was run: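 After 24 h compound incubation, transfected HepG2 cells yield total RNA; reporter cDNA is PCR-amplified, end-labelled with 6-FAM, HpaI-digested and analysed on a genetic analyser. Endogenous factor activity, DMSO-referenced bidirectional fit.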

[5] = ATG_NRF2_ARE_CIS: Attagene CIS-FACTORIAL HepG2 Assay for human Nuclear Factor Erythroid 2 Related Factor 2 (NFR2) response to Antioxidant Response Elements (ARE) (AID 2282992); details: HepG2 Attagene ARE/NRF2 reporter, transcription factor activity; actives raise or lower the signal
How it was run: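 Readout: reporter mRNA quantified by RT-PCR plus FAM-labelled primer extension, HpaI digestion and capillary electrophoresis, 24 h after dosing transfected HepG2 cells. Gain or loss of signal is fitted bidirectionally against DMSO baseline.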

[6] = ATG_Oct_MLP_CIS: Attagene CIS-FACTORIAL HepG2 Assay for human Octamer-Binding Transcription Factor (Oct) (AID 2282993); details: HepG2 Attagene cis-factorial Oct reporter, mRNA; actives raise or lower the signal
How it was run: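 HepG2 cells transiently transfected with cis-promoter-driven multiplexed reporter transcription units, dosed for 24 h. Reporter mRNA quantified by RT-PCR, fluorescent labelling, HpaI digestion and capillary electrophoresis; bidirectional fits versus DMSO baseline.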

[7] = target: Cellular tumor antigen p53 (Homo sapiens) (UniProt P04637); assay: ATG_p53_CIS: Attagene CIS-FACTORIAL HepG2 Assay for human p53 Transcription Factor (AID 2282994); details: HepG2 p53 cis-element reporter, Attagene mRNA; actives raise or lower the signal
Cellular tumor antigen p53 (Homo sapiens), sequence (P04637 whole entry, looked up): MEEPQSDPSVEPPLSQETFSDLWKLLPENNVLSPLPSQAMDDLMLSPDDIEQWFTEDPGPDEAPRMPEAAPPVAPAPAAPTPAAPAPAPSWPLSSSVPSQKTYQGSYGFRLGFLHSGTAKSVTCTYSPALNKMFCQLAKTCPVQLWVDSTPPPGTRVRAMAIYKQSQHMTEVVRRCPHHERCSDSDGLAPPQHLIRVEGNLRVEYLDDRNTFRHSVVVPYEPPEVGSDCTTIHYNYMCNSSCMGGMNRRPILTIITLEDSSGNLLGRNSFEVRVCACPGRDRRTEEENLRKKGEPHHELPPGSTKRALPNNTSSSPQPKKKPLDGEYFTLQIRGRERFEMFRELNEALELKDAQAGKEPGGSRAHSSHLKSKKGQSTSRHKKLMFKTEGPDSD
How it was run: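 Read-out: reporter mRNA by RT-PCR plus capillary electrophoresis with fluorescence detection. Human HepG2 liver cells carried transfected multi-reporter cis-element constructs, dosed 24 h. Gain or loss of signal fitted bidirectionally against DMSO control.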

[8] = BSK_3C_TissueFactor: BioMAP Diversity Plus: 3C Assay for Tissue Factor Biomarker Activity (AID 2282997); details: BioMAP 3C HUVEC, tissue factor biomarker readout; actives raise or lower the signal
How it was run: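 HUVEC, 3C system, 24 h post-dose; Tissue Factor by ELISA; bidirectional fit vs DMSO baseline.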

[9] = BSK_3C_uPAR: BioMAP Diversity Plus: 3C Assay for Urokinase-type plasminogen activator receptor (uPAR) Biomarker Activity (AID 2282998); details: BioMAP 3C HUVEC, uPAR biomarker ELISA; actives raise or lower the signal
How it was run: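 Human umbilical vein endothelial primary cells were exposed to test chemical for 24 h. Cell-surface uPAR was then quantified by ELISA, and responses were fitted bidirectionally against DMSO as negative control and baseline.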

[10] = BSK_3C_VCAM1: BioMAP Diversity Plus: 3C Assay for Vascular cell adhesion molecule 1 (VCAM1) Biomarker Activity (AID 2282999); details: BioMAP 3C HUVEC, VCAM1 ELISA, cytokine-stimulated; actives raise or lower the signal
How it was run: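 Vascular primary endothelium (human umbilical vein) was exposed to chemicals and assayed 24 h later. VCAM-1 levels came from ELISA, with DMSO serving as baseline for bidirectional fitting.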

## CCc1cc(Cc2cc(CC)c(N)c(CC)c2)cc(CC)c1N
[1]
  outcome: inactive
[2]
  AC50: 53.4 µM (active)
[3]
  AC50: 57.3 µM (active)
[4]
  outcome: inactive
[5]
  AC50: 1.62 µM (active)
[6]
  AC50: 41.9 µM (active)
[7]
  AC50: 27.2 µM (active)

## O=c1cccc[nH]1
[1]
  outcome: inactive
[2]
  outcome: inactive
[3]
  outcome: inactive
[4]
  outcome: inactive
[5]
  outcome: inactive
[6]
  outcome: inactive
[7]
  outcome: inactive

## OCCCC(F)(F)C(F)(F)C(F)(F)C(F)(F)C(F)(F)C(F)(F)C(F)(F)C(F)(F)F
[1]
  outcome: inactive
[2]
  outcome: inactive
[3]
  outcome: inactive
[4]
  outcome: inactive
[5]
  outcome: inactive
[6]
  outcome: inactive
[7]
  AC50: 30.7 µM (active)
[8]
  AC50: 13.1 µM (active) and 26.1 µM (active)
[9]
  AC50: 19.6 µM (active) and 42.2 µM (active)
[10]
  AC50: 39.9 µM (active) and 46 µM (active)

## CCN(CC)c1ccc(N=Nc2ccccc2)cc1
[1]
  AC50: 35.4 µM (active)
[2]
  outcome: inactive
[3]
  outcome: inactive
[4]
  outcome: inactive
[5]
  AC50: 3.86 µM (active)
[6]
  outcome: inactive
[7]
  outcome: inactive
[8]
  outcome: inactive
[9]
  AC50: 20 µM (active)
[10]
  AC50: 20 µM (active)

## O=C=Nc1cccc2c(N=C=O)cccc12
[1]
  outcome: inactive
[2]
  outcome: inactive
[3]
  outcome: inactive
[4]
  outcome: inactive
[5]
  outcome: inactive
[6]
  outcome: inactive
[7]
  outcome: inactive
[8]
  outcome: inactive
[9]
  outcome: inactive
[10]
  outcome: inactive

## C=CC(=O)OCC(F)(F)C(F)(F)C(F)(F)C(F)(F)C(F)(F)C(F)(F)C(F)(F)C(F)F
[1]
  outcome: inactive
[2]
  outcome: inactive
[3]
  outcome: inactive
[4]
  AC50: 80.2 µM (active)
[5]
  AC50: 58.2 µM (active)
[6]
  outcome: inactive
[7]
  outcome: inactive
[8]
  outcome: inactive
[9]
  outcome: inactive
[10]
  outcome: inactive

## NS(=O)(=O)C(F)(F)C(F)(F)C(F)(F)C(F)(F)C(F)(F)C(F)(F)F
[1]
  outcome: inactive
[2]
  outcome: inactive
[3]
  outcome: inactive
[4]
  outcome: inactive
[5]
  outcome: inactive
[6]
  outcome: inactive
[7]
  outcome: inactive
[8]
  outcome: inactive
[9]
  AC50: 19.6 µM (active)
  outcome: inactive
[10]
  outcome: inactive

## CCOC(C=C(C)CCC=C(C)C)OCC
[1]
  outcome: inactive
[2]
  outcome: inactive
[3]
  outcome: inactive
[4]
  outcome: inactive
[5]
  AC50: 46.5 µM (active)
[6]
  outcome: inactive
[7]
  outcome: inactive
[8]
  AC50: 30.9 µM (active)
[9]
  AC50: 31.3 µM (active)
[10]
  AC50: 34 µM (active)

## O=S(=O)(O)CCC(F)(F)C(F)(F)C(F)(F)C(F)(F)C(F)(F)C(F)(F)C(F)(F)C(F)(F)F
[1]
  outcome: inactive
[2]
  outcome: inactive
[3]
  outcome: inactive
[4]
  outcome: inactive
[5]
  AC50: 91.8 µM (active)
[6]
  outcome: inactive
[7]
  outcome: inactive
[8]
  outcome: inactive
[9]
  outcome: inactive
[10]
  outcome: inactive

## O=S(=O)(O)CCC(F)(F)C(F)(F)C(F)(F)C(F)(F)F
[1]
  outcome: inactive
[2]
  outcome: inactive
[3]
  outcome: inactive
[4]
  outcome: inactive
[5]
  outcome: inactive
[6]
  outcome: inactive
[7]
  outcome: inactive
[8]
  outcome: inactive
[9]
  outcome: inactive
[10]
  outcome: inactive

## CC1=CC2C3C=CC(C3)C2C1C (stereo not given)
[1]
  outcome: inactive
[2]
  AC50: 100 µM (active)
[3]
  outcome: inactive
[4]
  outcome: inactive
[5]
  AC50: 50.6 µM (active)
[6]
  outcome: inactive
[7]
  AC50: 80.4 µM (active)
[8]
  outcome: inactive
[9]
  outcome: inactive
[10]
  outcome: inactive
